Data on 89 sequences can be found in article PMC10668032, “Altered binding affinity of SIX1-Q177R correlates with enhanced WNT5A and WNT pathway effector expression in Wilms tumor”.

Over roughly 33,000 sequences, “e-score” has its median near -0.053; the highest 2% begin near 0.38. The sample holds the highest values, similar sequences and a random draw of the others, so the mix is not that of the screen.

The experiment deals with T1, SIX1 homeodomain (reference allele) (human, UniProt Q15475 108-198).
T1 sequence: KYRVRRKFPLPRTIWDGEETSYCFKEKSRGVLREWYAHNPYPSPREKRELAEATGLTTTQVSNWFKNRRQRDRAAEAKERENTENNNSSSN
Nature of the experiment: universal protein binding microarray; Universal all-10-mer PBM (8x60K, AMADID 030236), 300 nM GST-tagged protein, Alexa Fluor 488 anti-GST; buffer, salt, pH and temperature not stated (as in Berger); high values mean tight binding. The settings on record: protein: ivt; tags: N-terminal GST; dsDNA, one strand shown. The method in brief:
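Homeodomains fused to GST were made by in vitro transcription/translation and measured by anti-GST western blot with a recombinant GST standard curve. At 300 nM final concentration, they were applied in duplicate to universal 'all 10-mer' protein binding microarrays (8×60K format).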
ATACCAGC: the binding signal is 0.3035 ± 0.00134 E-score.

With ACCCAATA, the binding signal is 0.158 ± 0.0255 E-score.

Consider GTAGTATA, for which the binding signal amounted to 0.267 ± 0.0665 E-score.

On to GATCCATA, for which the binding signal came out at 0.357 ± 0.0223 E-score.

On to ATAAGTAT, for which the binding signal was found to be 0.235 ± 0.0716 E-score.

On to TATCACAA, for which the binding signal came to 0.385 ± 0.049 E-score.

As to GATCAGCC, the binding signal is 0.293 ± 0.0341 E-score.

Regarding GATCTTTA, the binding signal came to 0.164 ± 0.0165 E-score.

Take TATCGGAA: the binding signal was 0.368 ± 0.0234 E-score.

Regarding CATGAGAC, the binding signal was found to be 0.296 ± 0.000976 E-score.

On to GATATATA, for which the binding signal is 0.377 ± 0.0449 E-score.

As to CGATAATA, the binding signal amounted to 0.328 ± 0.0401 E-score.

For GATATTTA, the binding signal was 0.157 ± 0.127 E-score.

As for GATCCTAA, the binding signal was 0.262 ± 0.00612 E-score.

For CGGATCGA, the binding signal came out at 0.34 ± 0.0821 E-score.

As to ACACCTCC, the binding signal turned out to be 0.347 ± 0.0177 E-score.

For ATCGGAAA, the binding signal was determined as 0.159 ± 0.00362 E-score.

For GATATCAA, the binding signal was found to be 0.453 ± 0.0358 E-score.

For the sequence GTATCGCA, the binding signal is 0.431 ± 0.0148 E-score.

Consider AAGCCGAT, for which the binding signal was 0.211 ± 0.0118 E-score.

ATCCGATC: the binding signal was 0.43 ± 0.0245 E-score.

On to ATACTATA, for which the binding signal amounted to 0.371 ± 0.0468 E-score.

For AGGGTGTC, the binding signal amounted to 0.4355 ± 0.00243 E-score.

With GATCTAGC, the binding signal came out at 0.215 ± 0.0211 E-score.

On to AAATCCCC, for which the binding signal worked out at 0.181 ± 0.0853 E-score.

As for ATCACCCA, the binding signal was found to be 0.308 ± 0.00677 E-score.

On to ACCTGAGA, for which the binding signal stood at 0.158 ± 0.0127 E-score.

As to GACACCTC, the binding signal was 0.3967 ± 0.00186 E-score.

Consider GAGGGATA, for which the binding signal was 0.412 ± 0.00552 E-score.

As to ATTGTATA, the binding signal is 0.308 ± 0.00631 E-score.

Consider CCCAGATC, for which the binding signal is 0.38 ± 0.0205 E-score.

As to ATCCTCTC, the binding signal came to 0.264 ± 0.0756 E-score.

Take ACCGATCA: the binding signal came out at 0.2912 ± 0.000771 E-score.

As to AGACCCGG, the binding signal was 0.214 ± 0.0594 E-score.

Consider GCATCTCA, for which the binding signal is 0.186 ± 0.00338 E-score.

As for ACAGTGGT, the binding signal was determined as 0.155 ± 0.0272 E-score.

Consider GAATGATC, for which the binding signal amounted to 0.306 ± 0.0507 E-score.

With CTGGTGTC, the binding signal worked out at 0.414 ± 0.0127 E-score.

On to AATACCTA, for which the binding signal turned out to be 0.289 ± 0.0733 E-score.

For ATCCCATC, the binding signal came out at 0.297 ± 0.0291 E-score.

Take GATCAACA: the binding signal amounted to 0.281 ± 0.0353 E-score.

As to TATCAAGA, the binding signal stood at 0.302 ± 0.0583 E-score.

In the case of GAAGATCC, the binding signal amounted to 0.297 ± 0.0273 E-score.

Take GGGATCAA: the binding signal was 0.386 ± 0.0187 E-score.

As to ATCTATCG, the binding signal was found to be 0.23 ± 0.0219 E-score.

For ACACGATA, the binding signal stood at 0.384 ± 0.0253 E-score.

In the case of GTGTTAGA, the binding signal worked out at 0.214 ± 0.00425 E-score.

Take CTATGGTA: the binding signal worked out at 0.305 ± 0.0461 E-score.

In the case of CACAGATC, the binding signal came out at 0.277 ± 0.0367 E-score.

Turning to ATCCATTA, the binding signal came out at 0.244 ± 0.00287 E-score.

On to ACCATCTA, for which the binding signal was found to be 0.159 ± 0.0813 E-score.

Regarding TACATGTA, the binding signal stood at 0.176 ± 0.041 E-score.

For TACCGATA, the binding signal was 0.375 ± 0.0115 E-score.

Consider ATCACCCG, for which the binding signal was found to be 0.397 ± 0.0282 E-score.

Regarding TACGCATA, the binding signal was 0.197 ± 0.0197 E-score.

As for AACGATCA, the binding signal is 0.2067 ± 0.00118 E-score.

Consider CTGATATC, for which the binding signal worked out at 0.465 ± 0.0148 E-score.

For the sequence ATCAATGC, the binding signal stood at 0.163 ± 0.0171 E-score.

On to AATCCGCG, for which the binding signal turned out to be 0.1997 ± 0.000431 E-score.

Turning to CCTGATAG, the binding signal is 0.266 ± 0.022 E-score.

Regarding GATCGTGC, the binding signal worked out at 0.276 ± 0.0195 E-score.

Regarding ATACTCTG, the binding signal came out at 0.354 ± 0.0279 E-score.

As to ATCAGCCC, the binding signal came to 0.308 ± 0.0315 E-score.

Regarding CCGAATCC, the binding signal worked out at 0.163 ± 0.0406 E-score.

Turning to ATACTGAG, the binding signal came out at 0.286 ± 0.0205 E-score.

For CGAATACC, the binding signal is 0.233 ± 0.0485 E-score.

As to ACGGTGTC, the binding signal amounted to 0.437 ± 0.0187 E-score.

For the sequence GGATATAC, the binding signal was found to be 0.406 ± 0.0168 E-score.

For the sequence TAATGATA, the binding signal is 0.36 ± 0.0576 E-score.

Take CGCATCGA: the binding signal turned out to be 0.208 ± 0.103 E-score.

As for CAGATCCG, the binding signal turned out to be 0.322 ± 0.0638 E-score.

With GGATTACA, the binding signal worked out at 0.18 ± 0.0206 E-score.

On to AACGCATA, for which the binding signal amounted to 0.203 ± 0.0681 E-score.

On to GGATTCGA, for which the binding signal came out at 0.212 ± 0.0426 E-score.

As to AATAACAC, the binding signal turned out to be 0.151 ± 0.0395 E-score.

For the sequence AGGCCGAT, the binding signal came to 0.153 ± 0.00796 E-score.

As to TAACACCA, the binding signal came out at 0.299 ± 0.0116 E-score.

For GGTGATGA, the binding signal was 0.191 ± 0.0354 E-score.

On to AGATACCC, for which the binding signal was 0.4684 ± 0.00214 E-score.

For ATAGTGCA, the binding signal is 0.163 ± 0.0274 E-score.

In the case of ATGCAGTG, the binding signal amounted to 0.153 ± 0.121 E-score.

For CAATACCA, the binding signal is 0.375 ± 0.0246 E-score.

With ATCGGATA, the binding signal amounted to 0.423 ± 0.00904 E-score.

GATCGCGC: the binding signal came to 0.197 ± 0.0401 E-score.

Consider GTGGATCA, for which the binding signal was found to be 0.4 ± 0.0347 E-score.

Consider ATATTACC, for which the binding signal stood at 0.259 ± 0.0572 E-score.

Consider CGGATAAA, for which the binding signal is 0.275 ± 0.0785 E-score.

With GATCTGGC, the binding signal came to 0.295 ± 0.0253 E-score.

Take GTACACGA: the binding signal was determined as 0.165 ± 0.0933 E-score.
